Assay results as given in ChEMBL document CHEMBL1961873, “Compounds: GSK PKIS; Assays: Nanosyn kinase panel” (2012).

Key:
[1] = biological target: Sphingosine kinase 1 (Homo sapiens) (UniProt Q9NYA1); settings: at 1 µM;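 note: mean SPHK1 inhibition value reported from the GSK PKIS kinase panel screen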
[2] = biological target: T1, Sphingosine kinase 2 (Homo sapiens) (UniProt Q9NRA0); settings: at 0.1 µM
T1 sequence (whole entry): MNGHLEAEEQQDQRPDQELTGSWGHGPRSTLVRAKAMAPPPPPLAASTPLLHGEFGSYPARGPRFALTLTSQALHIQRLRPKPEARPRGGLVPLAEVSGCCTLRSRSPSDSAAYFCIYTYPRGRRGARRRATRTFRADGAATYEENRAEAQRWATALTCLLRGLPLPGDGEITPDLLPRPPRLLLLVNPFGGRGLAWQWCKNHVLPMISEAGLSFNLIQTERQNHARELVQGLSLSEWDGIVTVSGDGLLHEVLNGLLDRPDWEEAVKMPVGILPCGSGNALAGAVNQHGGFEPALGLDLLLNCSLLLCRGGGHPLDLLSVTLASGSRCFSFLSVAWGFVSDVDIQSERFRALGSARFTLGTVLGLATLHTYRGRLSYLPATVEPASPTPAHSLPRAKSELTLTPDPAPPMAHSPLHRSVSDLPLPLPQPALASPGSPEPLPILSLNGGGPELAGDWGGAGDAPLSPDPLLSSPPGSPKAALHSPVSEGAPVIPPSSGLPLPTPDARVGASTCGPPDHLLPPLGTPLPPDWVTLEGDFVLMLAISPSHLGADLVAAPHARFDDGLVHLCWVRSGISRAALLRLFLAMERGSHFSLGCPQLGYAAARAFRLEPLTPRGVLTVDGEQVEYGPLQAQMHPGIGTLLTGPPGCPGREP

[3] = biological target: T1, Sphingosine kinase 2 (Homo sapiens); settings: at 1 µM
[4] = biological target: Casein kinase II subunit alpha (Homo sapiens) (UniProt P68400); settings: at 0.1 µM
[5] = biological target: Casein kinase II subunit alpha (Homo sapiens) (UniProt P68400); settings: at 1 µM
[6] = biological target: T2, Inhibitor of nuclear factor kappa-B kinase subunit alpha (Homo sapiens) (UniProt O15111); settings: at 0.1 µM
T2 sequence (whole entry): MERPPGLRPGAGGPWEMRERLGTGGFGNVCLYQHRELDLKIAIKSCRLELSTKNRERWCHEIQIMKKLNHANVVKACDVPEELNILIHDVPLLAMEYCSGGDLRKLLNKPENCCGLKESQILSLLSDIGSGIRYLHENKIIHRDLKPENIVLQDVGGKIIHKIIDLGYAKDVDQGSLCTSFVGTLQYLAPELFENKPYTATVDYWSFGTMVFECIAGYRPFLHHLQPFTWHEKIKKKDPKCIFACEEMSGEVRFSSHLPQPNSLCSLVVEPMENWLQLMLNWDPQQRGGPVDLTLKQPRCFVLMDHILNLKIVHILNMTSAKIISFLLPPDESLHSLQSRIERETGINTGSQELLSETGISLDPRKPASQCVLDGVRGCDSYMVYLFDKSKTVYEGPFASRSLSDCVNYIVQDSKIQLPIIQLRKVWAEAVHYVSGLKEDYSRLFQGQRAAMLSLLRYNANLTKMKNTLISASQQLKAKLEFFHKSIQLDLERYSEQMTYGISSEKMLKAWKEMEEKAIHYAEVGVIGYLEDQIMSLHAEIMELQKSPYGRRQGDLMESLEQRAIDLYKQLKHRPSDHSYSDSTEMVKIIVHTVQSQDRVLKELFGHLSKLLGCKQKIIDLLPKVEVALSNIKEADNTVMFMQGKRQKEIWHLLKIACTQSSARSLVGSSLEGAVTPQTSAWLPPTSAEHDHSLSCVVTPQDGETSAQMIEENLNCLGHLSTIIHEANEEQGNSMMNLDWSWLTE

[7] = biological target: T2, Inhibitor of nuclear factor kappa-B kinase subunit alpha (Homo sapiens); settings: at 1 µM
[8] = biological target: T3, Inhibitor of nuclear factor kappa-B kinase subunit beta (Homo sapiens) (UniProt O14920); settings: at 0.1 µM
T3 sequence (whole entry): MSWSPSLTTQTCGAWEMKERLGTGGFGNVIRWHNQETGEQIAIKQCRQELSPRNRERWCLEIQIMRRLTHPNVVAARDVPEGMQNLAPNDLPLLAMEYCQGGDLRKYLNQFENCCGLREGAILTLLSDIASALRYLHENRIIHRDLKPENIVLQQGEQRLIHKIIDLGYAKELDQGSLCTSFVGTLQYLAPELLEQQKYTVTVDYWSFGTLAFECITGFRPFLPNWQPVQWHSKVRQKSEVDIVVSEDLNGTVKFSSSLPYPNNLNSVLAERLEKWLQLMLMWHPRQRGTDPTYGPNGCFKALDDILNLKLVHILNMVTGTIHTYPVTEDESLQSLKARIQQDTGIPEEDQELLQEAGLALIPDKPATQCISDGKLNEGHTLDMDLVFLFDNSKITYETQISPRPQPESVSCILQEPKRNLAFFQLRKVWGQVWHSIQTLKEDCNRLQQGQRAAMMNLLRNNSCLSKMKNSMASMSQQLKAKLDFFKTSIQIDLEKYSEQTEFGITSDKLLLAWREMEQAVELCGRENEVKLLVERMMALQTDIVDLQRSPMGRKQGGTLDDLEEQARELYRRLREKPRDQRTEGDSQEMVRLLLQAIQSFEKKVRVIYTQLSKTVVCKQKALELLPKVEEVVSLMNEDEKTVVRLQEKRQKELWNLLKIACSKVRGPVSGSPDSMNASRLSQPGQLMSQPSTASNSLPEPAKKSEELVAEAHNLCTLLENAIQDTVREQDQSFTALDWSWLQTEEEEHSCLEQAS

[9] = biological target: T3, Inhibitor of nuclear factor kappa-B kinase subunit beta (Homo sapiens); settings: at 1 µM
[10] = biological target: T4, Inhibitor of nuclear factor kappa-B kinase subunit epsilon (Homo sapiens) (UniProt Q14164); settings: at 0.1 µM
T4 sequence (whole entry): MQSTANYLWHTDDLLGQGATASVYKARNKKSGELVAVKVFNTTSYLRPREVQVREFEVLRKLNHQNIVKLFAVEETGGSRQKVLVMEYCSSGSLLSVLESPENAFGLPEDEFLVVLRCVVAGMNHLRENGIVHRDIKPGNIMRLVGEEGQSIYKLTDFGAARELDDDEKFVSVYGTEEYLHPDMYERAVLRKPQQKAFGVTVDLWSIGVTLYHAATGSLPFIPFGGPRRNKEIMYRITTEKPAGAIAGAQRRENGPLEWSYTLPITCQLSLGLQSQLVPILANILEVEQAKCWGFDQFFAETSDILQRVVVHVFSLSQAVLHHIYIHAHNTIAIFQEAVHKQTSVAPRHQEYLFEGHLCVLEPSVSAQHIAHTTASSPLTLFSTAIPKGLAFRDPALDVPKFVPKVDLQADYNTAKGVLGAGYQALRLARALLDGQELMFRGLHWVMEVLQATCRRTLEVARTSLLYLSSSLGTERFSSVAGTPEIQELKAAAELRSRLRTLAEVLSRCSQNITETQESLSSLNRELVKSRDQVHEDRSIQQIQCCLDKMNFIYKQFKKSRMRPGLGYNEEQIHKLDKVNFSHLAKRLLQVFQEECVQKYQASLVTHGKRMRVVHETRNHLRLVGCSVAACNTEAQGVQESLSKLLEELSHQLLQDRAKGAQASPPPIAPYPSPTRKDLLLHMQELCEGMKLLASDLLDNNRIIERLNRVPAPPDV

[11] = biological target: T4, Inhibitor of nuclear factor kappa-B kinase subunit epsilon (Homo sapiens); settings: at 1 µM
[12] = biological target: T5, Serine/threonine-protein kinase Nek1 (Homo sapiens) (UniProt Q96PY6); settings: at 0.1 µM
T5 sequence (whole entry): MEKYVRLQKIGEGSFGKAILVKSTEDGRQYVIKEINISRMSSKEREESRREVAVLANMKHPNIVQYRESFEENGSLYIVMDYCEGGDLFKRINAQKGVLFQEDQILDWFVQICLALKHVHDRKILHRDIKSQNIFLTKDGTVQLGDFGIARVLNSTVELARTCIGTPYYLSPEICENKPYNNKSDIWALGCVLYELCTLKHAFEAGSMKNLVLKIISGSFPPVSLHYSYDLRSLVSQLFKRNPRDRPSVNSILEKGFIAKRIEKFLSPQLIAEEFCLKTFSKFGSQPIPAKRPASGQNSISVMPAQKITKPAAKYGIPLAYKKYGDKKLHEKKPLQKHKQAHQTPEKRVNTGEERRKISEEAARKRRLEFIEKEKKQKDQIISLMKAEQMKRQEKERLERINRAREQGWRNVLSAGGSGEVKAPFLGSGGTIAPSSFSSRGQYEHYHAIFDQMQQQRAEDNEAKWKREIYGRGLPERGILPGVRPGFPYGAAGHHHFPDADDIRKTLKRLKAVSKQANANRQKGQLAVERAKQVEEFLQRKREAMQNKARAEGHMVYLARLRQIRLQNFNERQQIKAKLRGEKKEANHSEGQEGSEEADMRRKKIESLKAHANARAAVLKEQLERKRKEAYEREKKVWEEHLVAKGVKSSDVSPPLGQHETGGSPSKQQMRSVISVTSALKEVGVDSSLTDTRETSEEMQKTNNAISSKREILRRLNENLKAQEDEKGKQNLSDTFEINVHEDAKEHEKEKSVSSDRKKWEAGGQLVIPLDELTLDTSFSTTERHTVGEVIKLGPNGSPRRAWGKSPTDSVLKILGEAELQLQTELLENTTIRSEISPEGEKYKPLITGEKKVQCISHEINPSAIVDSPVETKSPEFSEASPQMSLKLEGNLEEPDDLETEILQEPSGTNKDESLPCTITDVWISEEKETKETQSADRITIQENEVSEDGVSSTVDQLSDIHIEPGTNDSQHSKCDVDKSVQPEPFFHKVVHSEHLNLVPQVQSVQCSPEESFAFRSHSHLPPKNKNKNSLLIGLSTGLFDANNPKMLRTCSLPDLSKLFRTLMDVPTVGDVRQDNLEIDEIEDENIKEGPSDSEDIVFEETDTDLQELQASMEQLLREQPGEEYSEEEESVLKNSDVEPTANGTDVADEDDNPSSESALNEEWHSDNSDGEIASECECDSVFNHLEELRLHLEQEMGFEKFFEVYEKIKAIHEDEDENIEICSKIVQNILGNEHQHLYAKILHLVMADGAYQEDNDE

[13] = biological target: T5, Serine/threonine-protein kinase Nek1 (Homo sapiens); settings: at 1 µM
[14] = biological target: T6, Serine/threonine-protein kinase Nek2 (Homo sapiens) (UniProt P51955); settings: at 0.1 µM
T6 sequence (whole entry): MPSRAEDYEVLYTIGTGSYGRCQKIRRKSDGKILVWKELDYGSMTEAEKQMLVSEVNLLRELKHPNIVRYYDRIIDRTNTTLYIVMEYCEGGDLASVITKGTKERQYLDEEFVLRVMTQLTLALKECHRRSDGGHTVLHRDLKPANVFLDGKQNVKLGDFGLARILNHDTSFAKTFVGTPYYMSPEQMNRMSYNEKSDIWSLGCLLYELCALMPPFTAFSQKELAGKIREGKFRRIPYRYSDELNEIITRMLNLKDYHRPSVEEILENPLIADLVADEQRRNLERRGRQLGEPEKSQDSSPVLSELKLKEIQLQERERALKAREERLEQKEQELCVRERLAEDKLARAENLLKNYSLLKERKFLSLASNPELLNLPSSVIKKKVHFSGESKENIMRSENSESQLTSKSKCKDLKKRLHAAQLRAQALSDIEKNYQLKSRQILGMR

[15] = biological target: T6, Serine/threonine-protein kinase Nek2 (Homo sapiens); settings: at 1 µM
[16] = biological target: Serine/threonine-protein kinase Nek6 (Homo sapiens) (UniProt Q9HC98); settings: at 0.1 µM
[17] = biological target: Serine/threonine-protein kinase Nek6 (Homo sapiens) (UniProt Q9HC98); settings: at 1 µM
[18] = biological target: Serine/threonine-protein kinase Nek7 (Homo sapiens) (UniProt Q8TDX7); settings: at 0.1 µM
[19] = biological target: Serine/threonine-protein kinase Nek7 (Homo sapiens) (UniProt Q8TDX7); settings: at 1 µM
[20] = biological target: T7, Serine/threonine-protein kinase Nek9 (Homo sapiens) (UniProt Q8TD19); settings: at 0.1 µM;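 note: reported value is the mean percent inhibition of NEK9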
T7 sequence (whole entry): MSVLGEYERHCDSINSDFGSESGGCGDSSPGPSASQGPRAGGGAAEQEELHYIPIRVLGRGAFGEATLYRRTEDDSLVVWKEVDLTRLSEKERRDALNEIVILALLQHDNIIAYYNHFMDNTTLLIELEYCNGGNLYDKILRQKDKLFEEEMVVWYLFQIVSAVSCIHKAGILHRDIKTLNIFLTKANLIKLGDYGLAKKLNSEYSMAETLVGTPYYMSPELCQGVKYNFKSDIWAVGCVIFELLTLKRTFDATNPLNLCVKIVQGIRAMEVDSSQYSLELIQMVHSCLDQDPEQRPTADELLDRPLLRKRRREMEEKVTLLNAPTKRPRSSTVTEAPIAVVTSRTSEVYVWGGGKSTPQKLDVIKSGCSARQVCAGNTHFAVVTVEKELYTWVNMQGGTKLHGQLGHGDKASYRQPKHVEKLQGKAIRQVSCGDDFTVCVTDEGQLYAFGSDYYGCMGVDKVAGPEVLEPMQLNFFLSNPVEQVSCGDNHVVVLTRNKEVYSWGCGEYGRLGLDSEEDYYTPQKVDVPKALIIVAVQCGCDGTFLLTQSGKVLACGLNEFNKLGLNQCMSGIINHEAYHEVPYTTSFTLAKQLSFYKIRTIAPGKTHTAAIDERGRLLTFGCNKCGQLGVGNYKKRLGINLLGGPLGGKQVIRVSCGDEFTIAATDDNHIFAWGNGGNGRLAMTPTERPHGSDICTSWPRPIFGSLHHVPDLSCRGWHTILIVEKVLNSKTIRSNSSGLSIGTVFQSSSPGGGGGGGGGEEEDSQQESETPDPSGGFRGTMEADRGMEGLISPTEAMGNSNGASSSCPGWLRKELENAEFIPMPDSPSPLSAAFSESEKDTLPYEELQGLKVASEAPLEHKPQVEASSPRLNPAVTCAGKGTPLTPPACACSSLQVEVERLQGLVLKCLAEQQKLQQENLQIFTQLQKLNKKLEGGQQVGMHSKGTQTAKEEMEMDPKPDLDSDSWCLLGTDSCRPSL

Sequence of Casein kinase II subunit alpha (Homo sapiens) (P68400 whole entry, looked up): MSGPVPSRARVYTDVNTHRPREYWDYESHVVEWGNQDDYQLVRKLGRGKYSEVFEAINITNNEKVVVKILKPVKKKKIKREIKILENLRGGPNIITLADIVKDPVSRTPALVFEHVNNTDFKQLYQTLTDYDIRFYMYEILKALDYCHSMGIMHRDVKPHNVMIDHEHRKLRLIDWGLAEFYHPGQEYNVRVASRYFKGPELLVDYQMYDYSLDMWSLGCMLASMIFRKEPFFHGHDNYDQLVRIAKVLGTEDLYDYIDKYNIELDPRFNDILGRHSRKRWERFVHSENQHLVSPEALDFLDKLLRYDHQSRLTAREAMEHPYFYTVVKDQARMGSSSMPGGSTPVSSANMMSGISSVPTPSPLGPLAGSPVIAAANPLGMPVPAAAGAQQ
Sequence of Serine/threonine-protein kinase Nek6 (Homo sapiens) (Q9HC98 whole entry): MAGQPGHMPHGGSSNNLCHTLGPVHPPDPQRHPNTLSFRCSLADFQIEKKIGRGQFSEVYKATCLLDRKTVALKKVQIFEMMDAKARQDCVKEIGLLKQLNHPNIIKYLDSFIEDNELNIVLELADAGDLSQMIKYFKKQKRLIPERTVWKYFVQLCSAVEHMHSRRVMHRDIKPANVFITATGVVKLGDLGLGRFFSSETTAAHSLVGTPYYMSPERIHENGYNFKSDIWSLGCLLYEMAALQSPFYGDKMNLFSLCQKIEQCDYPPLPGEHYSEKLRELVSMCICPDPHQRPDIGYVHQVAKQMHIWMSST
Sequence of Serine/threonine-protein kinase Nek7 (Homo sapiens) (Q8TDX7 whole entry, looked up): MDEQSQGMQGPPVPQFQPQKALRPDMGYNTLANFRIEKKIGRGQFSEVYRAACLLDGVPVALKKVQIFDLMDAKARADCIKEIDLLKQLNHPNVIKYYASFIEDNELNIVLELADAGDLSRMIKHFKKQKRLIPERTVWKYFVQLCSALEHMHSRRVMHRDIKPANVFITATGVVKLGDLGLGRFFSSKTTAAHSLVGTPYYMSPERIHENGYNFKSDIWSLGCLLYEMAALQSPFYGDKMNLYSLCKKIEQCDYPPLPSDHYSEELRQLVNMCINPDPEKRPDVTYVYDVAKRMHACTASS
Sequence of Sphingosine kinase 1 (Homo sapiens) (Q9NYA1 whole entry): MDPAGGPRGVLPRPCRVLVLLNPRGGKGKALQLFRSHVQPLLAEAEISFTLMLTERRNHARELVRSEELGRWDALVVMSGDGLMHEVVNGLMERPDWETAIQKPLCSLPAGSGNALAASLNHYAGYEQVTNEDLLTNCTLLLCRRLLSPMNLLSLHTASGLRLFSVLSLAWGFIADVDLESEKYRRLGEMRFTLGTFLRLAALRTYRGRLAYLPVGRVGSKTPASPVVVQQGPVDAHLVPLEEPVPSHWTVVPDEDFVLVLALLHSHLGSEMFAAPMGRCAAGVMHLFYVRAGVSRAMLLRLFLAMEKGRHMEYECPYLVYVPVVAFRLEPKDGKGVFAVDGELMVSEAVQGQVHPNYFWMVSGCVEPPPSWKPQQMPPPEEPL

## COC(=O)c1ccc2c(c1)C(=Cc1cc(Br)c(O)c(Br)c1)C(=O)N2
[1]
  inhibition: -3.43%
[2]
  inhibition: -0.52%
[3]
  inhibition: -0.45%
[4]
  inhibition: 14.7%
[5]
  inhibition: 47%
[6]
  inhibition: 5.93%
[7]
  inhibition: 3%
[8]
  inhibition: 6.94%
[9]
  inhibition: 8.75%
[10]
  inhibition: 7.2%
[11]
  inhibition: 13.9%
[12]
  inhibition: 2.53%
[13]
  inhibition: 2.21%
[14]
  inhibition: 4.16%
[15]
  inhibition: 2.86%
[16]
  inhibition: 0.58%
[17]
  inhibition: 2.21%
[18]
  inhibition: 4.31%
[19]
  inhibition: 8.9%
[20]
  inhibition: 6.38%
